Most compounds without a hit are left out; they make up all but 3.5% or so of the library.
GPR151 activ = activates the human receptor GPR151; PathHunter beta-arrestin GPR151 cells, luminescence; activation, % at 11.2 µM; actives 1% (n = 650,000); AID 1508602; in the data active = activation above about 4.9%;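 note: 0% = median of compound wells and 100% = cells with positive control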
MITF inh = human MITF inhibition, primary screen; AlphaScreen MITF homodimerization, bead proximity signal; actives 0.91% (n = 650,000); O75030; AID 1259374; inhibition, % at 2.6 µM; in the data active = inhibition above about 50%;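 note: 0% = vehicle wells with protein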
Target sequence (O75030 whole entry, looked up): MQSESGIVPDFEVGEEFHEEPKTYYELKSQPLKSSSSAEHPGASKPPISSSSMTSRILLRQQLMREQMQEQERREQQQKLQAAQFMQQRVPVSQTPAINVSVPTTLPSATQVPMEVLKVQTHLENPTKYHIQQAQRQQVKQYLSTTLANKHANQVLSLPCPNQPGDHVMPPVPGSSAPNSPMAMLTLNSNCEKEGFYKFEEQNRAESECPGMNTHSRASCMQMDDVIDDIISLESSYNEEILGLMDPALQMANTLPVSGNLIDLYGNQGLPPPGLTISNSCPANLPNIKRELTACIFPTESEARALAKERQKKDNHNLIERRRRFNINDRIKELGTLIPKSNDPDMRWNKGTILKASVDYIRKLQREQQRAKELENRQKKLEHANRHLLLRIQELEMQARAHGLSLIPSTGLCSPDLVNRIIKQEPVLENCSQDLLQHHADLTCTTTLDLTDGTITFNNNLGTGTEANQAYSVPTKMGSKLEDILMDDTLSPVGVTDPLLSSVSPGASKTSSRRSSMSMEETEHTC
TEAD-YAP inh = TEAD-YAP interaction inhibition. HEK-TIYL cells, TEAD-Gal4/YAP UAS-luciferase luminescence. inhibition, % at 9.12 µM. actives 1.4% (n = 640,000). AID 1259422; in the data active = inhibition above about 32%;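 note: 0% = median of test compound wells and 100% = reference inhibitor wells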
FBW7 activator = human FBW7 E3 ligase activation, primary screen | Q969H0 | AlphaScreen FBW7–phospho-cyclin E peptide binding, activator screen | normalized activity (activation), % at 26.1 µM | actives 0.13% (n = 650,000); in the data active = normalized activity above about 1.9%;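 note: purified mutant Fbw7 with reduced substrate affinity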
MITF confirm = confirmation of human MITF inhibitors. shares compounds with MITF inh. AlphaScreen MITF homodimerization, biotin/His-MITF beads. inhibition, % at 2.6 µM. actives 16% (n = 4,700);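 active = inhibition above a cutoff derived from the DMSO control wells, cut at about 28% in these data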;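 note: 0% = MITF dimer wells with DMSO only; inhibitors lower the bead chemiluminescence by keeping MITF from dimerizing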
AlphaScreen DR = AlphaScreen optical interference, dose response counter-screen; IC50, µM; actives 6% (n = 480); AlphaScreen optical interference counterscreen, cell-free; shares compounds with MITF inh; call rule not given here
AlphaScreen intf2 = AlphaScreen optical interference, counter-screen. actives 7.6% (n = 4,700). LysRS AlphaScreen counterscreen, signal interference, triplicate. inhibition, % at 2.6 µM. shares compounds with MITF inh;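 active = inhibition above a cutoff derived from the DMSO control wells, cut at about 30% in these data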
An asterisk follows results filed as active; nt = no result given.

SMILES | GPR151 activ | MITF inh | TEAD-YAP inh | FBW7 activator | MITF confirm | AlphaScreen intf2 | others
C/C=C/c1ccc(OCCCCN2CCN(CC)CC2)c(OC)c1 | -2 | 74* | 7 | 0 | 7 | 13
Cc1ccc(N2C(=O)C3C(C2=O)C2(CO)C=CC3(C)O2)cc1[N+](=O)[O-] (stereo not given) | 1 | 53* | 7 | 0 | 43* | 5 | AlphaScreen DR=>6.5
CSc1ccc(S(=O)(=O)Nc2ccc(I)cc2C)cc1 | 2 | 12 | -6 | 0 | nt | nt
CCOc1ccc(CN2CCN(Cc3cc(OC)c(OC)cc3OC)CC2)cc1 | 0 | 74* | 0 | 0 | 2 | 8
CCCS(=O)(=O)N1CCN(Cc2ccccc2OCC)CC1 | -1 | 74* | 7 | 0 | 2 | 11
CC(C)Nc1cc(N(C)CCO)c2noc3c2c1C(=O)c1ccccc1-3 | 0 | 26 | 15 | 0 | nt | nt
Fc1cccc(F)c1CNCC1NCCc2ccccc21 (stereo not given) | 1 | 78* | 8 | 0 | -3 | 9
CC1CCC(N2CCN(Cc3ccccc3F)CC2)CC1 (stereo not given) | -1 | 63* | 7 | 0 | -4 | 10
CCOc1ccc(N(C(C)C(=O)Nc2ccccc2Cl)S(C)(=O)=O)cc1 (stereo not given) | 1 | -12 | 0 | 0 | nt | nt
O=c1[nH]c(CN2CCOCC2)nc2scc(-c3cccs3)c12 | 0 | -12 | -4 | 0 | nt | nt
Cc1cc(N2C(=O)CSC2c2ccccc2F)ccc1Br (stereo not given) | 0 | -15 | -18 | 0 | nt | nt
O=C(NCc1ccc2c(c1)OCO2)c1cnn2ccccc12 | -1 | 15 | -28 | 0 | nt | nt
COc1ccc(N(C)C(=O)CCc2nc(-c3ccc(C)cc3)no2)cc1 | -1 | 56* | 12 | 0 | 10 | -5
COc1ccc(CN2CCN(Cc3ccc(Cl)cc3)CC2)cc1OC | 1 | 74* | 14 | 0 | 13 | 0
O=C(NC1CCCCC1)c1ccc2c(c1)OCO2 | 0 | -1 | -18 | 0 | nt | nt
COc1ccc(CN2CCN(Cc3ccccc3Cl)CC2)cc1OC | 1 | 71* | 0 | 0 | 11 | 22
CN(CC(=O)Nc1ccc(C(N)=O)cc1)Cc1ccc(C(C)(C)C)cc1 | 1 | -1 | -8 | 0 | nt | nt
COC(=O)Oc1c(Br)cc2sc(=O)oc2c1Br | 0 | 5 | -2 | 0 | nt | nt
COc1ccc(-c2cccc(C(=O)NCc3ccc4c(c3)OCO4)c2)cc1 | 0 | -3 | 1 | 0 | nt | nt
Clc1cc(Br)ccc1OCCOCCN1CCNCC1 | -1 | 54* | 2 | 0 | -8 | -3
COc1ccccc1-c1ccc(/C=C/C(=O)c2ccco2)o1 | -1 | 11 | -49 | 1 | nt | nt
O=[N+]([O-])c1ccccc1CN1CCN(Cc2ccco2)CC1 | 0 | 54* | -7 | 0 | 7 | 15
COc1ccc(CN2CCN(Cc3ccc(OC)c(Br)c3)CC2)c(OC)c1 | 0 | 63* | -9 | 0 | 2 | 5
Cc1cc(Cl)cc(Cl)c1OCCNCCO | -1 | -23 | 0 | 0 | nt | nt
CCN(CC)c1ccc(C(NC(=O)C(C)C)c2cc(Cl)c3cccnc3c2O)cc1 (stereo not given) | -2 | 8 | 1 | 0 | nt | nt
SMILES | GPR151 activ | MITF inh | TEAD-YAP inh | FBW7 activator | MITF confirm | AlphaScreen intf2 | others
NS(=O)(=O)c1ccc(NC(=S)NC2CCN(Cc3ccccc3)CC2)cc1 | 0 | 13 | 10 | 0 | nt | nt
O=c1[nH]nc(SCc2cccc(Oc3ccccc3)c2)c(=S)[nH]1 | -1 | 5 | 4 | 0 | nt | nt
Cc1nc2sccn2c1C(=O)Nc1cccc(Oc2ccccc2)c1 | -1 | 10 | -4 | 0 | nt | nt
CC(=O)N1CCC(=NNc2nc3ccccc3[nH]2)CC1 | 1 | 82* | -26 | 0 | 30* | 50*
CCSc1ncnc2scc(-c3ccccc3)c12 | 0 | 7 | -28 | 0 | nt | nt
CN1CCN(CC(O)Cn2cc(/C=N/O)c3ccccc32)CC1 (stereo not given) | -2 | 59* | -3 | 0 | 13 | 11
COc1ccc(CN(C)CCc2ccccn2)cc1OC | -2 | 77* | -2 | 0 | 0 | 2
COc1ccc(S(=O)(=O)N2CCN(Cc3ccccc3F)CC2)cc1 | 1 | 7 | 5 | 0 | nt | nt
CC1CCN(C(CNCC(O)COc2ccccc2)c2cccs2)CC1 (stereo not given) | 0 | 70* | -1 | 0 | -20 | 4
Cc1ccc2[nH]c(=O)c(=O)[nH]c2c1 | 2 | 82* | 11 | 0 | 53* | -2 | AlphaScreen DR=>12
Cn1cnn(CN2CCc3ccccc3C2)c1=S | 1 | 3 | 9 | 0 | nt | nt
CN(C)CCCN(CCCN(C)C)Cc1ccc(F)c(F)c1 | 0 | 56* | -1 | 0 | -12 | -1
C/C(=N\Nc1ccc(S(=O)(=O)O)cc1)c1cccc(Br)c1 | 0 | 56* | -7 | -1 | 38* | 12 | AlphaScreen DR=>6.5
Cc1c(Cl)cccc1NC(=O)Cn1nnc(-c2ccccc2NC(=O)C2CCC2)n1 | 0 | -4 | 1 | 0 | nt | nt
CCOC(=O)C1CCN(Cc2c(Cl)cccc2Cl)CC1 | 0 | 28 | -16 | 0 | nt | nt
COc1ccc(OC)c(CN2CCN(Cc3cccn3C)CC2)c1 | 5 | 63* | 0 | 0 | 1 | 8
Cc1cc(Cl)cc(Cl)c1OCCCCNCCN1CCOCC1 | 0 | 62* | 3 | 0 | 6 | 1
CC(C)(C)NC(=O)c1cc2nc(-c3ccc(Cl)c(Cl)c3)cc(C(F)(F)F)n2n1 | -2 | 18 | 9 | 1 | nt | nt
CCN1CCN(CC(=O)n2c(C)c(C)c3ccccc32)CC1 | -1 | 74* | -1 | 0 | -2 | -4
C/C(Cn1nnc([N+](=O)[O-])n1)=N\NC(=O)c1cccc(Br)c1 | 0 | -1 | -36 | 0 | nt | nt
CC(C)CC1=NC(C(F)(F)F)(C(F)(F)F)N=C(N2CCOCC2)O1 | 1 | 3 | 4 | 0 | nt | nt
COc1cccc(CNCC2CCCO2)c1OC (stereo not given) | 1 | 4 | 0 | 0 | nt | nt
CC(=O)OC1C2CC(C1Br)C(C(F)(F)F)(C(F)(F)F)N2 (stereo not given) | 0 | 55* | -4 | 0 | -4 | -2
CCN1CCN(CCCCOc2ccccc2C=O)CC1 | -1 | 58* | 16 | 0 | 7 | 7
COc1ccc(C(=O)N2CCN(Cc3ccc(Cl)cc3)CC2)cc1OC | 0 | 53* | 13 | 0 | -4 | 8
CCC(C1=C(O)CC(C)(C)CC1=O)C1C(=O)CC(C)(C)CC1=O (stereo not given) | -1 | 53* | 8 | 0 | 2 | 1
CCN(CC(=O)Nc1cc(F)ccc1F)CC(=O)NC(C)C | -1 | 63* | -5 | 0 | 8 | -2
O=C(NNC(=S)NC1CCCCC1)C(=O)NNC(=S)NC1CCCCC1 | -1 | 62* | -2 | 0 | 8 | -11
COc1ccc(-c2cnnc(NCc3cnc(C)cn3)n2)cc1 | 1 | 8 | 0 | 0 | nt | nt
COc1ccc(-n2c(CN3CCSCC3)n[nH]c2=S)cc1 | 1 | 71* | 16 | 0 | -6 | 10

Screening data (PubChem BioAssay)
